# Test results taken from publication PMC7862700, “An all-to-all approach to the identification of sequence-specific readers for epigenetic DNA modifications on cytosine”.
# Columns and labels:
# Assay in all cases: DAPPL (digital affinity profiling via proximity ligation, sequencing); 10 mM Tris-HCl pH 7.5, 50 mM NaCl, 1 mM DTT, 4% glycerol, room temperature, 30 min; GST-TFs on glutathione beads, 16-mer random dsDNA library, 0.1% formaldehyde crosslink after washing; high values mean tight binding
# [1] = molecular target: T1, FLI1 (Homo sapiens, UniProt Q01543 1-452); conditions: protein: recombinant; tags: N-terminal GST; dsDNA, one strand shown
# T1 sequence: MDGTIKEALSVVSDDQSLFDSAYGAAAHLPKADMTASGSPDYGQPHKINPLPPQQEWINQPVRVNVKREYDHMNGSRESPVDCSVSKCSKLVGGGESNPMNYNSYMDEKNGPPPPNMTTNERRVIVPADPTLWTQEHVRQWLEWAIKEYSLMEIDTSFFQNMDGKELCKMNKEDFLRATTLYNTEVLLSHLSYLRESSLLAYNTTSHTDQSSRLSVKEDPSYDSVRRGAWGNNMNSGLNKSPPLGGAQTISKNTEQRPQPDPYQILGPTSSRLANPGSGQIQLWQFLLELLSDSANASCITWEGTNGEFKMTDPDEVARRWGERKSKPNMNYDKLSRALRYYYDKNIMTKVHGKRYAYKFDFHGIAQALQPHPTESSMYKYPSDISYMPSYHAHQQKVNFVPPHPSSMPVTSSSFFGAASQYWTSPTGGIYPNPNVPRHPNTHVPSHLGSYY
# Procedure, shortened: (§1)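 Pools were built from human transcription factors expressed in yeast as GST fusions, captured on glutathione beads and DNA-barcoded, along with a tag-only sample. Incubation with 200 nmole of a 16-mer random double-stranded DNA library lasted 30 min at room temperature in Tris/NaCl/DTT/glycerol buffer, and was followed by washing, 0.1% formaldehyde crosslinking, proximity ligation, PCR amplification and Illumina NextSeq500 sequencing. Binding signal is the quotient of each hexamer's read frequency for a factor and its frequency for the tag-only sample.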
# [2] = molecular target: T2, ELK1 (Homo sapiens, UniProt P19419 1-428); conditions: protein: recombinant; tags: N-terminal GST; dsDNA, one strand shown
# T2 sequence: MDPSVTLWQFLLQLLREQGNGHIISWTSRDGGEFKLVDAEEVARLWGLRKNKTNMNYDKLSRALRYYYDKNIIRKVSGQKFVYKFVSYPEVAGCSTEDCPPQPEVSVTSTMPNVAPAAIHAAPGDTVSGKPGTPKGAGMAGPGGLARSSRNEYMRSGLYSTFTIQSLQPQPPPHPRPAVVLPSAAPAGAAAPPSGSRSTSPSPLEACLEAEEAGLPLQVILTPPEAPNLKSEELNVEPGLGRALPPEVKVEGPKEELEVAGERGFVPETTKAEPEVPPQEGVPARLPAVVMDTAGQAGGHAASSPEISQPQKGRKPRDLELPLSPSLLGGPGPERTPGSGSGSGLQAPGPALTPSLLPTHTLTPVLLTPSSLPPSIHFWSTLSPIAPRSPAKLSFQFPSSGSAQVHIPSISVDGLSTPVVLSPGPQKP
# Procedure, shortened: as §1
# [3] = molecular target: T3, GABPA (Homo sapiens, UniProt Q06546 1-454); conditions: protein: recombinant; tags: N-terminal GST; dsDNA, one strand shown
# T3 sequence: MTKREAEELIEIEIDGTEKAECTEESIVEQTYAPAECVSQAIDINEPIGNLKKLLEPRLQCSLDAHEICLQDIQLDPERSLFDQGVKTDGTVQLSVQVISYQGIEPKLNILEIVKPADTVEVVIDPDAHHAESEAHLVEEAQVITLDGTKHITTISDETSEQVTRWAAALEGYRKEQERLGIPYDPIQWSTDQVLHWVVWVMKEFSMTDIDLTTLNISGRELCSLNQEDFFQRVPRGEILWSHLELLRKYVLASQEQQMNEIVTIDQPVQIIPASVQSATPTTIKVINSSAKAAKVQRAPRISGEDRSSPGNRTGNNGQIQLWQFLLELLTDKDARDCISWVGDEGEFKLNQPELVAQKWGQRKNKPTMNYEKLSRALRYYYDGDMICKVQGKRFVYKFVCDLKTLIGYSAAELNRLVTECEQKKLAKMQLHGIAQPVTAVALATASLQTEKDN
# Procedure, shortened: as §1
# [4] = molecular target: T4, ERG (Homo sapiens, UniProt P11308 1-479); conditions: protein: recombinant; tags: N-terminal GST; dsDNA, one strand shown
# T4 sequence: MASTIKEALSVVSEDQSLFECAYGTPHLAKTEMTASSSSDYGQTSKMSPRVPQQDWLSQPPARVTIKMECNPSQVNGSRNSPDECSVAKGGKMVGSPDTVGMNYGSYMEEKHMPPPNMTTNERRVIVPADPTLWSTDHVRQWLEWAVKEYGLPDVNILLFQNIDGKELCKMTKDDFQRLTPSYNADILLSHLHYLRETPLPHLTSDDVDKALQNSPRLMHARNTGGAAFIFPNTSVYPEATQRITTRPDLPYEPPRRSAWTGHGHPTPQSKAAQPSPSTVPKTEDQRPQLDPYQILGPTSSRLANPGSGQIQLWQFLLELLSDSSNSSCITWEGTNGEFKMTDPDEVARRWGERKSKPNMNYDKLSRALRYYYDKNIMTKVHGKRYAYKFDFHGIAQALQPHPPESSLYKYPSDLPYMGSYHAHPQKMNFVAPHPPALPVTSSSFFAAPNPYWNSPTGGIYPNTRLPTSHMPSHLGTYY
# Procedure, shortened: as §1
# [5] = molecular target: ELF1 (Homo sapiens, UniProt P32519 1-619); conditions: protein: recombinant; tags: N-terminal GST; dsDNA, one strand shown
# ELF1, sequence (P32519 whole entry): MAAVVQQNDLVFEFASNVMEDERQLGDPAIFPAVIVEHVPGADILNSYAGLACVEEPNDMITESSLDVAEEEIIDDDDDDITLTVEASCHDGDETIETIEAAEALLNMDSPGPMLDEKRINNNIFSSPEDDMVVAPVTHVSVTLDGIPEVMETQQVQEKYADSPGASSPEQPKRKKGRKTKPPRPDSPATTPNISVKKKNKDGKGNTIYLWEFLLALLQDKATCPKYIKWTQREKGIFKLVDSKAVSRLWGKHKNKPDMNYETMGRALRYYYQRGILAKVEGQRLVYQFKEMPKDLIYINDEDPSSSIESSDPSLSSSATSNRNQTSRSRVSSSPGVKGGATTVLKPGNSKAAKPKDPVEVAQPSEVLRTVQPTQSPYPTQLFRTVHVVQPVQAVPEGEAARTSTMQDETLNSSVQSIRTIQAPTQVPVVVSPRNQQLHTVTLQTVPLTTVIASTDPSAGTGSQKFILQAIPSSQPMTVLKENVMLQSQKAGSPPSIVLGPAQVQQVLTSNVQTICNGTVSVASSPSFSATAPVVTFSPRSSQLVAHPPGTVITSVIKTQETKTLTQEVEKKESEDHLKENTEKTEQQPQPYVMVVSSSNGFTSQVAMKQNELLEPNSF
# Procedure, shortened: as §1
# [6] = molecular target: T5, EHF (Homo sapiens, UniProt Q9NZC4 1-300); conditions: protein: recombinant; tags: N-terminal GST; dsDNA, one strand shown
# T5 sequence: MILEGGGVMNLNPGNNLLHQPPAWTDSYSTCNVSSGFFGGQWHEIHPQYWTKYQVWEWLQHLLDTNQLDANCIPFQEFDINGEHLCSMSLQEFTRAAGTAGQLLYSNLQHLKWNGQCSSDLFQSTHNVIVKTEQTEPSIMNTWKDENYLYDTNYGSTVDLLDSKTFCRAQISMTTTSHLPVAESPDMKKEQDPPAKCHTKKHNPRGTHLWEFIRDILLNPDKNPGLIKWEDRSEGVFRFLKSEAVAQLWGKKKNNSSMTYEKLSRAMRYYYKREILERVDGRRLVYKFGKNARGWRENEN
# Procedure, shortened: as §1
# [7] = molecular target: SPI1 (Homo sapiens, UniProt P17947 1-270); conditions: protein: recombinant; tags: N-terminal GST; dsDNA, one strand shown
# Procedure, shortened: as §1
# [8] = molecular target: SPIB (Homo sapiens, UniProt Q01892 1-262); conditions: protein: recombinant; tags: N-terminal GST; dsDNA, one strand shown
# SPIB, sequence (Q01892 whole entry): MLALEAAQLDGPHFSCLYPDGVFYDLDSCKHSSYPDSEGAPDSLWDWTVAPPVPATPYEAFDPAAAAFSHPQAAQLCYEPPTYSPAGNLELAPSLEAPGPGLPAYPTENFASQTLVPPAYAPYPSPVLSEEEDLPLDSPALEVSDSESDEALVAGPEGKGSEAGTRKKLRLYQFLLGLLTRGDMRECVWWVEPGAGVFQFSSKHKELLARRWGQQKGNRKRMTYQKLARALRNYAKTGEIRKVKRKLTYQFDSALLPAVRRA
# Procedure, shortened: as §1
# [9] = molecular target: T6, ELK3 (Homo sapiens, UniProt P41970 1-407); conditions: protein: recombinant; tags: N-terminal GST; dsDNA, one strand shown
# T6 sequence: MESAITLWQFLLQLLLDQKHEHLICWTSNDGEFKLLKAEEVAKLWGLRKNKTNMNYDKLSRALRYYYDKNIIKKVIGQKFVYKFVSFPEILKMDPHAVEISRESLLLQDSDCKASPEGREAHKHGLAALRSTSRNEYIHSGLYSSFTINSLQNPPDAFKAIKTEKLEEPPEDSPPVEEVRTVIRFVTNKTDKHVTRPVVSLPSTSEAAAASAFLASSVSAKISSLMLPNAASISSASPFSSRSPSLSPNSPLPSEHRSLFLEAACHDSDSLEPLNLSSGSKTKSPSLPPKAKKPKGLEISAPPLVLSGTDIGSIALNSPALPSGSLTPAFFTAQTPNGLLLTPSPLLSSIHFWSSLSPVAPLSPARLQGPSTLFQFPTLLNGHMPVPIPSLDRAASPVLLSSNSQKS
# Procedure, shortened: as §1
# [10] = molecular target: T7, FEV (Homo sapiens, UniProt Q99581 1-238); conditions: protein: recombinant; tags: N-terminal GST; dsDNA, one strand shown
# T7 sequence: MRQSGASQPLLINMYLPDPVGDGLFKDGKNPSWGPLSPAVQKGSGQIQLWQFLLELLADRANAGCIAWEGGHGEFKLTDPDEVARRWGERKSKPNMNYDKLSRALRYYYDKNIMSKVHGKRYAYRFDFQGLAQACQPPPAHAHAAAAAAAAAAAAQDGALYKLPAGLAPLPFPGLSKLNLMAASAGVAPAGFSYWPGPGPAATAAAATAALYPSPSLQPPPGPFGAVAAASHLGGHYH
# Procedure, shortened: as §1
# [11] = molecular target: ETV5 (Homo sapiens, UniProt P41161 1-510); conditions: protein: recombinant; tags: N-terminal GST; dsDNA, one strand shown
# ETV5, sequence (P41161 whole entry): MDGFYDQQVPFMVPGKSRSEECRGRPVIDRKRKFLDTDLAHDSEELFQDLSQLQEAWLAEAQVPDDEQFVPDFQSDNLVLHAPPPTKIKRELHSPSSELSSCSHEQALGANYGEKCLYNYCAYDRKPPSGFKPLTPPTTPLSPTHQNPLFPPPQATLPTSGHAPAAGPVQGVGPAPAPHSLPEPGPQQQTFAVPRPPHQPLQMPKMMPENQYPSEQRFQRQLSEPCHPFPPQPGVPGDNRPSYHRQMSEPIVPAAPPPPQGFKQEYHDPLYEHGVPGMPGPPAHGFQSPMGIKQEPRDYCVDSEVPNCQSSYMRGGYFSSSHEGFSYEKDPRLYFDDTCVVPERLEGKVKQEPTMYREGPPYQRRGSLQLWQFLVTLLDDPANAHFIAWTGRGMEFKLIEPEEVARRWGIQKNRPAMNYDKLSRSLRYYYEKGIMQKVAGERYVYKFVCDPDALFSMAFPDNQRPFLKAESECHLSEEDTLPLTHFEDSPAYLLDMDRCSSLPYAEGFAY
# Procedure, shortened: as §1
# [12] = molecular target: HSF1 (Homo sapiens, UniProt Q00613 1-529); conditions: protein: recombinant; tags: N-terminal GST; chain copies: 3; dsDNA, one strand shown
# HSF1, sequence (Q00613 whole entry): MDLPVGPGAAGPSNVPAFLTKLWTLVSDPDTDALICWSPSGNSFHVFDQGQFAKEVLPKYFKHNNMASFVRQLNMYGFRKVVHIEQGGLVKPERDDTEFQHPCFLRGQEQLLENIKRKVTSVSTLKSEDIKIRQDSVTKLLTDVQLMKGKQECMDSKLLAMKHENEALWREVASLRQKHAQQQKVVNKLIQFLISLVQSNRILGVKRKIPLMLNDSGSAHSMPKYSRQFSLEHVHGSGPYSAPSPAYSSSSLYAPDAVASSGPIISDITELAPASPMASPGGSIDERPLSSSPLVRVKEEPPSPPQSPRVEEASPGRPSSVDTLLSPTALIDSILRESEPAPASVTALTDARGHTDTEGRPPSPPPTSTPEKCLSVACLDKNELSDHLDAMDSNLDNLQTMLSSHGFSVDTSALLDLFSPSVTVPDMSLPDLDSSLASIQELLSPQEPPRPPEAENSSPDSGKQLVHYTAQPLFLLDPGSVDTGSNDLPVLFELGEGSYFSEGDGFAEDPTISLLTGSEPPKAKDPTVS
# Procedure, shortened: as §1
# [13] = molecular target: T8, SPIC (Homo sapiens, UniProt Q8N5J4 1-248); conditions: protein: recombinant; tags: N-terminal GST; dsDNA, one strand shown
# T8 sequence: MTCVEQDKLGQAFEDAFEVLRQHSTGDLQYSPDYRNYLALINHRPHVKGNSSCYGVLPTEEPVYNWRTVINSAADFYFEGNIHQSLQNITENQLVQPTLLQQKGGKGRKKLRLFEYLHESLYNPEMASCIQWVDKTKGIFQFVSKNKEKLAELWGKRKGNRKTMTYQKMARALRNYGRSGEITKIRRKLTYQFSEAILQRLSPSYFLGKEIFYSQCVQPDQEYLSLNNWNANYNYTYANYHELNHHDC
# Procedure, shortened: as §1
# [14] = molecular target: ELF4 (Homo sapiens, UniProt Q99607 1-663); conditions: protein: recombinant; tags: N-terminal GST; dsDNA, one strand shown
# ELF4, sequence (Q99607 whole entry): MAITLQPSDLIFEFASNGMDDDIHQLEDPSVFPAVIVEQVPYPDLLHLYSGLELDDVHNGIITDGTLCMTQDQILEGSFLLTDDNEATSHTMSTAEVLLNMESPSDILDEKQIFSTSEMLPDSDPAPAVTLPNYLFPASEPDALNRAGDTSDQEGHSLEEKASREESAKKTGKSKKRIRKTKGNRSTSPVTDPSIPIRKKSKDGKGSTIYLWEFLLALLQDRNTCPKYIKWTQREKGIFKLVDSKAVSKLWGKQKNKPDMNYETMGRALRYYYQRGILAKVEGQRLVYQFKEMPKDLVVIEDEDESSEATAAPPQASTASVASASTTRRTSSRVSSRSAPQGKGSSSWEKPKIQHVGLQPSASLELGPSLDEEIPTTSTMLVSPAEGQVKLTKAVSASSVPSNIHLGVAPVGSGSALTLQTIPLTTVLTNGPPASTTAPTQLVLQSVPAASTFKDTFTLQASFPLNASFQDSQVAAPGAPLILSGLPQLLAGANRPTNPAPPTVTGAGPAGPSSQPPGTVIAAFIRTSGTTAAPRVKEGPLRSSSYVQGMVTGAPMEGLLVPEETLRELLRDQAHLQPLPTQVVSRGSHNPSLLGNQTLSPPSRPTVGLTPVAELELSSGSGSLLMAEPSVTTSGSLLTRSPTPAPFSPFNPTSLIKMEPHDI
# Procedure, shortened: as §1
# [15] = molecular target: T9, ELK4 (Homo sapiens, UniProt P28324-2 1-405); conditions: protein: recombinant; tags: N-terminal GST; dsDNA, one strand shown
# T9 sequence: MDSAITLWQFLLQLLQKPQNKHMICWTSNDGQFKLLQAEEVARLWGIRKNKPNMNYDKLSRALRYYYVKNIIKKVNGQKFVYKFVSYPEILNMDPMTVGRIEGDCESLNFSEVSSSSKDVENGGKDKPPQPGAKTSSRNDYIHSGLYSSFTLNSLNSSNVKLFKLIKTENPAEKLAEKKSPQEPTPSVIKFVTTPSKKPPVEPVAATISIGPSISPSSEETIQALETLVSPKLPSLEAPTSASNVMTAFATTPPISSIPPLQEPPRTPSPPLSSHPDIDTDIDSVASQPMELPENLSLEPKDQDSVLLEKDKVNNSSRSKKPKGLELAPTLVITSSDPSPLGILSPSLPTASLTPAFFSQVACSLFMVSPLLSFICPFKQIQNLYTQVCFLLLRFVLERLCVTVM
# Procedure, shortened: as §1
# [16] = molecular target: T10, ETV2 (Homo sapiens, UniProt O00321 1-342); conditions: protein: recombinant; tags: N-terminal GST; dsDNA, one strand shown
# T10 sequence: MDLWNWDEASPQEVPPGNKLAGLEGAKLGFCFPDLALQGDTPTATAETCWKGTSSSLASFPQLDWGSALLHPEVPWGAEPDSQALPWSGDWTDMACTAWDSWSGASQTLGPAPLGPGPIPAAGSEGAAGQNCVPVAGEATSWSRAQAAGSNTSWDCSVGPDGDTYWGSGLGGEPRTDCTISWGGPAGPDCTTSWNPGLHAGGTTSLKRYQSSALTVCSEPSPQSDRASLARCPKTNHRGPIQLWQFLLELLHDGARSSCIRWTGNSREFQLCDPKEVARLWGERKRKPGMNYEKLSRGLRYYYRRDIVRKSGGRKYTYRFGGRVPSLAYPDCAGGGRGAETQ
# Procedure, shortened: as §1
# [17] = molecular target: T11, ELF3 (Homo sapiens, UniProt P78545 1-371); conditions: protein: recombinant; tags: N-terminal GST; dsDNA, one strand shown
# T11 sequence: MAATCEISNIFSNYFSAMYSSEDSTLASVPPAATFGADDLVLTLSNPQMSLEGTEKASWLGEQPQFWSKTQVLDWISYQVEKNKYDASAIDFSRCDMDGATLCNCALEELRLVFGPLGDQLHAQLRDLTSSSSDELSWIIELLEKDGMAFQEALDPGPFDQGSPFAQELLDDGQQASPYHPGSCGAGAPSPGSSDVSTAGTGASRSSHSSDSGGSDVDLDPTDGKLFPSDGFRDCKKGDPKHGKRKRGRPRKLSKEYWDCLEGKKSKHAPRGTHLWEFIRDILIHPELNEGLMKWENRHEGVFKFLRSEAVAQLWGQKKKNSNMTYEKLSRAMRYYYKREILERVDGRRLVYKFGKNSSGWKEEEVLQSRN
# Procedure, shortened: as §1
# [18] = molecular target: ETV1 (Homo sapiens, UniProt P50549 1-477); conditions: protein: recombinant; tags: N-terminal GST; dsDNA, one strand shown
# ETV1, sequence (P50549 whole entry): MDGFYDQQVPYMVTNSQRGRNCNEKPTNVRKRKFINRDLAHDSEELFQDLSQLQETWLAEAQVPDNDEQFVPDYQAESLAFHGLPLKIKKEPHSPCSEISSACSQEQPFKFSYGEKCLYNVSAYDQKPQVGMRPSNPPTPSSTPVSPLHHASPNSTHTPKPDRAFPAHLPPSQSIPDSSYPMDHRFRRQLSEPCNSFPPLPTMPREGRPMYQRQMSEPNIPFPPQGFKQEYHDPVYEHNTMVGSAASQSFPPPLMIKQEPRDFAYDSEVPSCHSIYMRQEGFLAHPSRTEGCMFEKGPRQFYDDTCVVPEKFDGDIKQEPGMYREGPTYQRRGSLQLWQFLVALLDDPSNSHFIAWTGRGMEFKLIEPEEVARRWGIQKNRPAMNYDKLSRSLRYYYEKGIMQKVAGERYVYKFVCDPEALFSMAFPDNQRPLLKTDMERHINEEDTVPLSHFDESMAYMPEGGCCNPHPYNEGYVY
# Procedure, shortened: as §1
sequence,measurement,setting,value
CGTACA,binding signal,[1],"1.18 fold enrichment (6-mer frequency, TF over GST control)"
same,binding signal,[2],"1.19 fold enrichment (6-mer frequency, TF over GST control)"
same,binding signal,[3],"1.17 fold enrichment (6-mer frequency, TF over GST control)"
same,binding signal,[4],"1.17 fold enrichment (6-mer frequency, TF over GST control)"
same,binding signal,[5],"1.26 fold enrichment (6-mer frequency, TF over GST control)"
same,binding signal,[6],"1.16 fold enrichment (6-mer frequency, TF over GST control)"
same,binding signal,[7],"1.12 fold enrichment (6-mer frequency, TF over GST control)"
same,binding signal,[8],"1.1 fold enrichment (6-mer frequency, TF over GST control)"
same,binding signal,[9],"1.16 fold enrichment (6-mer frequency, TF over GST control)"
same,binding signal,[10],"1.2 fold enrichment (6-mer frequency, TF over GST control)"
same,binding signal,[11],"1.22 fold enrichment (6-mer frequency, TF over GST control)"
same,binding signal,[12],"1.02 fold enrichment (6-mer frequency, TF over GST control)"
same,binding signal,[13],"1.31 fold enrichment (6-mer frequency, TF over GST control)"
same,binding signal,[14],"1.2 fold enrichment (6-mer frequency, TF over GST control)"
same,binding signal,[15],"1.24 fold enrichment (6-mer frequency, TF over GST control)"
same,binding signal,[16],"1.36 fold enrichment (6-mer frequency, TF over GST control)"
same,binding signal,[17],"1.27 fold enrichment (6-mer frequency, TF over GST control)"
same,binding signal,[18],"1.13 fold enrichment (6-mer frequency, TF over GST control)"
